# From PubChem BioAssay
# The source made the active and inactive calls.
# What was measured:
# [1] = tested on: Plasmodium falciparum Sir2 (PF13_0152, Sir2A); test: Plasmodium falciparum Sir2A binding compounds – biochemical, small-molecule microarray, 635 nm fluorescence, primary screen (AID 1098); conditions: fluorescence 635 nm, higher = more signal;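 further: score merges spot fluorescence intensity with its signal-to-noise ratio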
# [2] = probe aDKK1 binding to arrayed compounds – biochemical, biotinylated probe, 635/667 nm fluorescence, primary screen (AID 1099); conditions: small-molecule microarray, higher = more signal;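 further: score merges 667nm spot fluorescence with signal to noise across triplicate slides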
# [3] = probe aCHRDL2 binding to arrayed compounds – biochemical, biotinylated probe, 635/667 nm fluorescence, primary screen (AID 1100); conditions: small-molecule microarray, higher = more signal
# [4] = change in splice reporter luminescence, either direction, cell-based, HEK293, spliceosome inhibition project, primary screen (AID 1101); conditions: HEK293 splicing luciferase reporter, 24 h, higher = more signal, called active from +8 up or from −8 down;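 further: HEK293 cells carrying a splicing-competent luciferase reporter gene; test concentration not given here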
# [5] = molecular target: Fibroblast growth factor 10 (Homo sapiens) (UniProt O15520); test: compounds binding fibroblast growth factor 10 – biochemical, small-molecule microarray, 635 nm fluorescence, primary screen (AID 1102); conditions: FGF10 binding, fluorescence 635 nm, higher = more signal
# [6] = tested on: glycogen synthase kinase-3 (GSK3A per assay name; protocol says GSK3B); test: compounds binding glycogen synthase kinase-3 – biochemical, small-molecule microarray, 635 nm fluorescence, GSK3A, primary screen (AID 1103); conditions: fluorescence 635 nm, higher = more signal; further: the record names both GSK3A and GSK3B
# [7] = molecular target: Epidermal growth factor receptor (Homo sapiens) (UniProt P00533); test: compounds binding epidermal growth factor receptor – biochemical, small-molecule microarray, 635 nm fluorescence, primary screen (AID 1104); conditions: EGFR binding, higher = more signal;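 further: score merges 667 nm emission intensity with spot signal to noise over triplicate slides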
# [8] = molecular target: Follistatin-related protein 3 (Homo sapiens) (UniProt O95633); test: compounds binding follistatin-related protein 3 – biochemical, small-molecule microarray, 635 nm fluorescence, primary screen (AID 1105); conditions: FSTL3 binding, higher = more signal;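 further: score merges emission near 667 nm and signal to noise per printed spot across three slides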
# [9] = molecular target: Dickkopf-related protein 1 (Homo sapiens) (UniProt O94907); test: small molecules binding DKK1 protein – biochemical, small-molecule microarray, 635 nm fluorescence scan, primary screen (AID 1106); conditions: higher = more signal;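 further: score merges emission near 667 nm with signal to noise over three replicate slides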
# [10] = tested on: Inhibin beta A chain (activin A); test: small molecules binding activin A – biochemical, small-molecule microarray, 635 nm fluorescence scan, primary screen (AID 1107); conditions: INHBA, higher = more signal;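 further: mouse activin A protein probed at 4.33 µg/mL on printed slides; score merges bound-protein fluorescence near 667 nm with spot signal-to-noise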
# [11] = tested on: Human papillomavirus type 1a protein E7 (residues 44-93); test: small molecules binding HPV E7 44-93 – biochemical, small-molecule microarray, residues 44-93, 635 nm fluorescence, primary screen (AID 1108); conditions: fluorescence 635 nm, higher = more signal;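 further: E7 fragment applied at 1 µg/mL in TBST for 1 h at 4 C; score combines spot fluorescence with its signal to noise ratio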
# [12] = hepatitis C replication reporter changes, two-sided – Huh7 cells, luciferase reporter, HCV replication inhibitor project, primary screen (AID 1109); conditions: Huh7 HCV replicon luciferase reporter, 48 h; higher = more signal;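 further: huh7 hepatoma cells harbouring a luciferase neomycin HCV replicon reporter; luciferase luminescence as measure of HCV replicon replication; test concentration not given here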
# [13] = molecular target: Left-right determination factor 2 (Homo sapiens) (UniProt O00292); test: small molecules binding LEFTY2 protein – biochemical, small-molecule microarray, 635 nm fluorescence scan, primary screen (AID 1110); conditions: higher = more signal
# [14] = molecular target: Calmodulin-1 (Homo sapiens) (UniProt P0DP23); test: small molecules binding calmodulin-1 with EGTA – biochemical, small-molecule microarray, Cy5-labelled CALM1, profiling panel (AID 1111); conditions: Cy5-CALM1 binding fluorescence, higher = more signal;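 further: labelled calmodulin applied in Tris saline Tween buffer holding calcium plus EGTA and DTT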
# [15] = molecular target: Calmodulin-1 (Homo sapiens) (UniProt P0DP23); test: small molecules binding Ca-loaded calmodulin-1 – biochemical, small-molecule microarray, Cy5-labelled CALM1, plus calcium, artefact control for SMM control-protein annotation, profiling panel (AID 1112); conditions: Cy5-CALM1 binding fluorescence, higher = more signal;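 further: score merges spot fluorescence with signal to noise from triplicate slides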
# [16] = probe aWnt5a binding to arrayed compounds – biochemical, biotinylated probe, 635/667 nm fluorescence, primary screen (AID 1113); conditions: small-molecule microarray, higher = more signal;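 further: score merges 667 nm fluorescence intensity with signal-to-noise per printed feature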
# [17] = probe aShh binding to arrayed compounds – biochemical, biotinylated probe, 635/667 nm fluorescence, primary screen (AID 1114); conditions: small-molecule microarray, higher = more signal;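 further: probe is biotin-labelled aShh protein from a stem cell growth factor screen; measures binding of labelled protein to compounds printed on the slide; score merges feature fluorescence at 667 nm with signal-to-noise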
# [18] = probe aNog binding to arrayed compounds – biochemical, biotinylated probe, 635/667 nm fluorescence, primary screen (AID 1115); conditions: small-molecule microarray, higher = more signal;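 further: probe is biotinylated aNog protein used at 0.15 µg/mL for 1 h at 4 C; z-score combines 667 nm fluorescence of each spot with its signal to noise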
# [19] = molecular target: Torsin-1A-interacting protein 1 (Homo sapiens) (UniProt Q5JTV8); test: compound microarray binding of lysate hLAP1 – cell lysate, small-molecule microarray, COS7 lysate, 635/667 nm fluorescence, primary screen (AID 1116); conditions: 635 nm fluorescence, higher = more signal
# [20] = molecular target: Alpha-bungarotoxin (Bungarus multicinctus) (UniProt P60615); test: compounds binding labelled alpha-BTX control protein – biochemical, small-molecule microarray, Alexa647 label, 635/667 nm fluorescence, artefact control for SMM control protein annotation, profiling panel (AID 1117); conditions: alpha-BTX-A647 binding fluorescence, higher = more signal
# Alpha-bungarotoxin (Bungarus multicinctus), sequence (P60615 whole entry, looked up): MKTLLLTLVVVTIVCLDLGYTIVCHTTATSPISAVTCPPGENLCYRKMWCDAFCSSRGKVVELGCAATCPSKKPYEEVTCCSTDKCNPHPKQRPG
# Fibroblast growth factor 10 (Homo sapiens), sequence (O15520 whole entry, looked up): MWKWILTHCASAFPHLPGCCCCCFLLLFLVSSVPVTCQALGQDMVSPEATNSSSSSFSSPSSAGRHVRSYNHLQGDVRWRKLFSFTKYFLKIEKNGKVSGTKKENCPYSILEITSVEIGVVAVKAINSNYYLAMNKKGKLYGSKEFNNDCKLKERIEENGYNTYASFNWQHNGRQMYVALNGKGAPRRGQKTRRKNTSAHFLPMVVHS
# Epidermal growth factor receptor (Homo sapiens), sequence (P00533 whole entry, looked up): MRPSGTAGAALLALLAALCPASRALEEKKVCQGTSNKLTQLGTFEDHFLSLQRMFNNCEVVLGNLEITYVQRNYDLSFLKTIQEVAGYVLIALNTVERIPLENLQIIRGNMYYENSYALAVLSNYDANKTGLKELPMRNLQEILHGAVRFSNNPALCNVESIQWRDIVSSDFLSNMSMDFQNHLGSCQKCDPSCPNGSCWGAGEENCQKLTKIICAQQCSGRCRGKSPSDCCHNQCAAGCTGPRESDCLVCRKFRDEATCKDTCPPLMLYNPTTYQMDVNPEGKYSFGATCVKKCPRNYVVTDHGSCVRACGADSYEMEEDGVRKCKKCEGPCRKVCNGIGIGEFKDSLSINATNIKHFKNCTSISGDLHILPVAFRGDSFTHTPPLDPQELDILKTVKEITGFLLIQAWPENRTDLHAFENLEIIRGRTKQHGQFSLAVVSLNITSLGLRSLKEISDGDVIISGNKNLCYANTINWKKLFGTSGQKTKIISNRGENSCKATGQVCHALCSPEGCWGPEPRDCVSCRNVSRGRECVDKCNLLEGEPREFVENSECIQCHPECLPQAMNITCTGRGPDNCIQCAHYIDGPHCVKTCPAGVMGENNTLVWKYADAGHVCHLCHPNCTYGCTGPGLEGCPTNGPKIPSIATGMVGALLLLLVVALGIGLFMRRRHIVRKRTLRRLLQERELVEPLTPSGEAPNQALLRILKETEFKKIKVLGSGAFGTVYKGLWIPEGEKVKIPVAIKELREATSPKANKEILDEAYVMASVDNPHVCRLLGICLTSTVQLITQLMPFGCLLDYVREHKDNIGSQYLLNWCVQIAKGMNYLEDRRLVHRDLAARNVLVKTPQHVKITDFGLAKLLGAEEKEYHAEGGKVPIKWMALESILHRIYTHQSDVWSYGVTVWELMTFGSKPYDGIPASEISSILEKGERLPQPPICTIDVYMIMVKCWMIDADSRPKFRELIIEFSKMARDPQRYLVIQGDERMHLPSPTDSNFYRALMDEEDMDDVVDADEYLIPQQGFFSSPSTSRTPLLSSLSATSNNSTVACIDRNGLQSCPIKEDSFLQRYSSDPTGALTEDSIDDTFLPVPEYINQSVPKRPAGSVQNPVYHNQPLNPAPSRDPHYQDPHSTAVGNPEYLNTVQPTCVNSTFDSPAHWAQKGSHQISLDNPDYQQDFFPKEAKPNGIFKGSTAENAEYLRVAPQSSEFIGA
# Follistatin-related protein 3 (Homo sapiens), sequence (O95633 whole entry, looked up): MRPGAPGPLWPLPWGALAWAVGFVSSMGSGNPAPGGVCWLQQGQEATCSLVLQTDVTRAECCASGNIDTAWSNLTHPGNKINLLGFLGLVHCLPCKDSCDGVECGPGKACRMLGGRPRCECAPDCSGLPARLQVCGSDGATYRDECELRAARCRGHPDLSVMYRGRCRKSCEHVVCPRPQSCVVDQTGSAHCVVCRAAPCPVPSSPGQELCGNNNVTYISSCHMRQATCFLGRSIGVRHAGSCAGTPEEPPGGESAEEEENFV
# Torsin-1A-interacting protein 1 (Homo sapiens), sequence (Q5JTV8 whole entry, looked up): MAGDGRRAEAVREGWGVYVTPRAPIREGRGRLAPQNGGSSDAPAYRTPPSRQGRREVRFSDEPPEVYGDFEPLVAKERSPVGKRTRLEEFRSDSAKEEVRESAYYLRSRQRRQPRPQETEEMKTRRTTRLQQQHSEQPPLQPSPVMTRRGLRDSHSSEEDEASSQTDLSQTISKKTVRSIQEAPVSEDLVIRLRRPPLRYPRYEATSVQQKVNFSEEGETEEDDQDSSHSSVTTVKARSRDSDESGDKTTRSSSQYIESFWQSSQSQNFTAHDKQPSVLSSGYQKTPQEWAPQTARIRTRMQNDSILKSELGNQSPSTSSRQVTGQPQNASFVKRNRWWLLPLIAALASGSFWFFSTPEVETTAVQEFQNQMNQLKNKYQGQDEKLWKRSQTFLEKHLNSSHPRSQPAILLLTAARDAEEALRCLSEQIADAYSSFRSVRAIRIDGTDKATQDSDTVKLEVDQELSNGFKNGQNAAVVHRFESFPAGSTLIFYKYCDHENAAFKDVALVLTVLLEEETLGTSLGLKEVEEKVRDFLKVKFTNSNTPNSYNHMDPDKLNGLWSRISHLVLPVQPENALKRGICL
# Dickkopf-related protein 1 (Homo sapiens), sequence (O94907 whole entry, looked up): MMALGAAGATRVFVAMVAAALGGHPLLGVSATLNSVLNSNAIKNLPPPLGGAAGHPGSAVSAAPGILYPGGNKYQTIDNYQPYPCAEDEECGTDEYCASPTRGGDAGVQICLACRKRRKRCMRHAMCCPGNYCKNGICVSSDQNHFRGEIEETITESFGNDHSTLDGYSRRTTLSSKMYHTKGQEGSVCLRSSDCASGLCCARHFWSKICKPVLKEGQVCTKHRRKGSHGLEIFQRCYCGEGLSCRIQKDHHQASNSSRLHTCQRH
# Left-right determination factor 2 (Homo sapiens), sequence (O00292 whole entry, looked up): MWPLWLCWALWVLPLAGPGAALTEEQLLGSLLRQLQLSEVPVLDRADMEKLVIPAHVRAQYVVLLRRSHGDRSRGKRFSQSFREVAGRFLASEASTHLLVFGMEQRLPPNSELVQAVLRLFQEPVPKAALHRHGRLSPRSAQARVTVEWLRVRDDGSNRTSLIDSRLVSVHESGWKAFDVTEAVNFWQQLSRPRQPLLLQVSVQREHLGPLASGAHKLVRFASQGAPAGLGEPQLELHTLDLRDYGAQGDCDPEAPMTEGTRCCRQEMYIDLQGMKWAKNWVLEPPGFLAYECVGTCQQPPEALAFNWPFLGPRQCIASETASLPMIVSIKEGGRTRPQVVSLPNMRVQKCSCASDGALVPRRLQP
SMILES,composite z-score [1],composite z-score [2],composite z-score [3],z-score [4],composite z-score [5],composite z-score [6],composite z-score [7],composite z-score [8],composite z-score [9],composite z-score [10],composite z-score [11],z-score [12],composite z-score [13],composite z-score [14],composite z-score [15],composite z-score [16],composite z-score [17],composite z-score [18],composite z-score [19],composite z-score [20]
CC(=O)c1ccc(C(O)C2C=CC3C(=O)N(c4ccccc4)C(=O)C3N2Nc2ccc(C#N)cc2)cc1 (stereo not given),0.45,0.204,0.764,0.744 (inactive),-0.0433,0.582,0.262,0.133,-0.594,0.443,0.909,-0.0483,0.0172,1.11,0.586,-0.172,0.149,-0.409,0.142,1.33
CCOc1cc(C(O)C2C=CC3C(=O)N(C)C(=O)C3N2Nc2ccccc2)ccc1O (stereo not given),0.764,0.791,0.0692,0.719 (inactive),0.736,0.57,0.0228,0.0592,-0.329,0.569,1.24,-0.146,0.0031,0.796,-0.211,-0.0165,-0.155,-0.145,1.92,0.848
CN1C(=O)C2C=CC(C(O)c3ccc(F)cc3)N(Nc3ccccc3)C2C1=O (stereo not given),1.4,0.4,0.902,0.909 (inactive),0.0186,-0.433,-0.165,0.578,-0.463,0.623,0.793,-0.216,0.0204,0.746,0.693,-0.0165,-0.412,-0.305,0.635,1.62
COCCCNC(=O)[C@]1(CCS(=O)(=O)c2ccccc2)N=C(c2ccc(OCCCO)cc2)O[C@@H]1c1ccccc1CN=[N+]=[N-],1.51,1.41,1.26,-0.325 (inactive),1.54,1.32,0.233,1.2,-0.0602,0.746,0.826,-1.47,0.329,2.49,1.12,0.392,0.536,1.54,2.7,2.16
C=CCC(OC(C)=O)[C@@H]1[C@@H](N(Cc2cc3ccccc3o2)C(=O)c2ccc(-c3ccccc3)cc2)c2cc(OCCCO)ccc2N1C(=O)c1ccc2ccccc2c1 (stereo not given in full),0.187,-0.106,0.285,0.416 (inactive),0.132,0.289,-0.0546,0.674,0.227,1.02,0.143,-1.48,0.0403,0.137,0.185,-0.0398,0.0048,-0.466,0.612,0.264
O=C(NCC(F)(F)F)[C@@H]1c2ccccc2C(=O)N(Cc2ccccc2C(F)(F)F)[C@H]1c1ccc(CO)cc1,1.78,0.757,0.805,-0.335 (inactive),-0.141,-0.677,-0.79,-0.604,-0.377,0.547,-0.315,-0.941,-1.02,0.0216,0.792,-0.276,0.0044,-0.101,-0.121,-0.695
COCCOC(=O)N1C(=O)[C@@]2(c3cc(C#Cc4ccc(OC)cc4)ccc31)[C@H](c1ccc(O)cc1)N1[C@H](c3ccccc3)[C@H](c3ccccc3)OC(=O)[C@H]1[C@@H]2C(=O)N1CCCCCCC1,0.447,1.81,1.36,1.5 (inactive),0.506,-0.151,-0.191,0.859,0.423,1.31,0.699,-0.48,0.187,1.54,0.946,-0.151,0.199,1.48,2.14,0.63
C[N+](C)(C)CCCCCCNC(=O)[C@H]1C[C@H]2C(=O)N[C@@H](Cc3ccccc3)C(=O)N2[C@H]1c1ccc(O)cc1,1.27,-0.265,-0.534,-0.0288 (inactive),0.98,0.637,0.192,0.894,0.834,0.445,-0.306,0.975,1.09,-0.667,-0.973,0.0873,-0.0146,-0.175,0.302,0.966
COc1ccc(NC(=O)O[C@H]2[C@H](OC(=O)Nc3ccccc3)[C@@H](OC(=O)Nc3ccccc3)[C@@H](OC)O[C@@H]2CO)cc1,1.55,0.25,0.39,-1.67 (inactive),1.5,1.31,0.0729,0.83,0.396,0.385,1.28,-3.04,0.298,1.41,-0.298,0.107,-0.0813,0.564,1.25,0.577
COC(=O)[C@@]1(Cc2ccc(OC)cc2)[C@H]2c3cc(C(=O)N(C)C)n(Cc4ccc(Cl)c(C(F)(F)F)c4)c3C[C@H]2CN1C(=O)c1ccccc1,0.546,1.45,1.49,0.524 (inactive),0.523,0.363,-0.242,0.83,-1.12,0.986,1.39,-2,-0.566,1.41,1.12,0.235,1.19,2.18,0.535,0.99
CC(CO)N1C(=O)[C@@H]2[C@H]3C(=O)OCC=C[C@H]3OC23C=CCN(Cc2ccccc2)C(=O)[C@@H]13 (stereo not given in full),0.978,-0.321,0.247,-1.11 (inactive),-0.49,-1.23,-1.18,-0.578,-0.567,0.056,-1.13,-0.254,-0.509,-0.216,-0.324,0.206,-0.211,-0.273,-0.5,-0.221
